# Results reported in PubChem BioAssay (NCATS).
# Results filed as inconclusive are left out. A call without a number means that no potency is given here. Active and inactive are the calls of the source. Calls follow the shape of the dose curve; as a rule, active = well fitted inhibition curve with a large enough effect; inconclusive = small, poorly fitted or top-dose-only effect; inactive = flat fitted curve, though single readings scatter.
# Columns and labels:
# [1] = biological target: Glutathione peroxidase 1 (Homo sapiens) (UniProt P07203); assay: Primary qHTS Assay for Inhibitors of Recombinant Selenoprotein Glutathione Peroxidase 1 (GPX1) (AID 1845191); conditions: recombinant GPX1, GR-coupled NADPH fluorescence, 15 min; series mostly up to 48.8 µM; also: nearly all actives have a fitted effect of over 65% in size
# Procedure, shortened: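 GR-coupled assay: compounds preincubated 30 min at room temperature with GPX1, then reaction started with CHP; final 10 nM GPX1, 1 mM GSH, 0.5 mM CHP, 0.5 mM NADPH, 100 nM GR, 0.01% BSA, pH 7.5 Tris buffer. NADPH fluorescence (340/450 nm) read at 0 and 15 min.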
# [2] = biological target: Phospholipid hydroperoxide glutathione peroxidase GPX4 (Homo sapiens) (UniProt P36969); assay: Primary qHTS Assay for Inhibitors of Recombinant Selenoprotein Glutathione Peroxidase 4 (GPX4) (AID 1845192); conditions: recombinant GPX4, GR-coupled NADPH fluorescence, 15 min; series mostly up to 50 µM; also: nearly all actives have a fitted effect of over 65% in size
# Procedure, shortened: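 GR-coupled assay: recombinant GPX4 preincubated 30 min with compound at room temperature; final 200 nM GPX4, 1 mM GSH, 0.5 mM cumene hydroperoxide, 0.5 mM NADPH, 100 nM GR, 0.01% BSA, pH 7.5 Tris. NADPH fluorescence (340/450 nm) read at 0 and 15 min.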
# [3] = biological target: Luciferin 4-monooxygenase (Photinus pyralis) (UniProt P08659); assay: Primary firefly luciferase (FLuc) qHTS assay for identification of artifact compounds. (AID 1845220); conditions: purified firefly luciferase, luminescence, 5 min; series mostly up to 54.1 µM; also: nearly all actives have a fitted effect of over 60% in size
# Procedure, shortened: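 Titrated compounds were incubated 15 min at RT, protected from light, with luciferin and ATP at 10 uM; reaction started with 10 nM FLuc, luminescence imaged at 5 min, and concentration-response fitted by Hill equation.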
# Sequence of Phospholipid hydroperoxide glutathione peroxidase GPX4 (Homo sapiens) (P36969 whole entry, looked up): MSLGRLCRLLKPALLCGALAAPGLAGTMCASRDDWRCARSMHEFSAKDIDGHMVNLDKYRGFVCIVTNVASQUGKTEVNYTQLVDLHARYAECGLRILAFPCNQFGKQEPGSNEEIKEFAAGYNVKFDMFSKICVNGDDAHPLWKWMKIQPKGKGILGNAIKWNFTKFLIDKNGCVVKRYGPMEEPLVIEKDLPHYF
# Sequence of Glutathione peroxidase 1 (Homo sapiens) (P07203 whole entry, looked up): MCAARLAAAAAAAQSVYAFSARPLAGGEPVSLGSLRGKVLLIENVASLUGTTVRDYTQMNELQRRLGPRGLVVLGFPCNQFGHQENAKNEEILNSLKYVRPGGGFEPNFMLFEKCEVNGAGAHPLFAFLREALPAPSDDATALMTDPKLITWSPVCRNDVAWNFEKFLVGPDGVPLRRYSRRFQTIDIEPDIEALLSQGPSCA
structure (smiles),measurement,setting,value
Cc1ccccc1C(=O)c1ccc(Nc2ccc(Br)cc2N)cc1Cl,Potency,[1],inactive
same,Potency,[2],inactive
same,Potency,[3],inactive
NS(=O)(=O)c1cc(Cl)c(Cl)c(S(N)(=O)=O)c1,Potency,[1],inactive
same,Potency,[2],inactive
same,Potency,[3],inactive
O=C(CO)N1CCC(c2[nH]nc(-c3ccc(Cl)cc3)c2-c2ccncn2)CC1,Potency,[1],inactive
same,Potency,[2],inactive
same,Potency,[3],inactive
OC(c1cc(C(F)(F)F)nc2c(C(F)(F)F)cccc12)C1CCCCN1 (stereo not drawn),Potency,[1],inactive
same,Potency,[2],inactive
CC1CCN(c2cc(N3CCN(C)CC3)ccc2NC(=O)c2cc(C#N)c[nH]2)CC1,Potency,[1],inactive
same,Potency,[2],inactive
same,Potency,[3],inactive
CC1(C)CC(=O)c2c(C(F)(F)F)nn(-c3ccc(C(N)=O)c(NC4CCC(O)CC4)c3)c2C1 (stereo not drawn),Potency,[1],inactive
same,Potency,[2],inactive
same,Potency,[3],inactive
CCN(CCO)CCCOc1ccc2c(Nc3cc(CC(=O)Nc4cccc(F)c4)[nH]n3)ncnc2c1,Potency,[1],inactive
same,Potency,[2],inactive
same,Potency,[3],inactive
Nc1[nH]nc2nnc(-c3c(-c4ccccc4)nn4ccccc34)cc12,Potency,[1],inactive
same,Potency,[2],inactive
same,Potency,[3],inactive
COc1cc2nccc(Oc3ccc(NC(=O)Nc4ccc(F)cc4F)c(F)c3)c2cc1OC,Potency,[1],inactive
same,Potency,[2],inactive
CN[C@@H](C)[C@H]1[C@H](O)C[C@@]2(C)[C@@H]3CC[C@H]4C(C)(C)[C@@H](NC)CC[C@@]45C[C@@]35CC[C@]12C,outcome,[1],inactive [at 9.52 µM]
same,"activity change, negative = inhibition",[2],-4.33% [at 9.73 µM] (inactive)
same,"activity change, negative = inhibition",[3],1.81% [at 11.6 µM] (inactive)
N#CC(c1ccnc(NCCc2cccnc2)n1)c1nc2ccccc2s1 (stereo not drawn),Potency,[1],inactive
same,Potency,[2],inactive
Nc1ccc(-c2ccc3ncc4ccc(=O)n(-c5cccc(C(F)(F)F)c5)c4c3c2)cn1,Potency,[1],inactive
same,Potency,[2],inactive
same,Potency,[3],inactive
COC(=O)N1CCN(Cc2cccc(NC(=O)Nc3ccc(C)nc3)c2F)CC1,Potency,[1],inactive
same,Potency,[2],inactive
same,Potency,[3],inactive
CNC(=O)c1cc(Oc2ccc(NC(=O)Nc3ccc(Cl)c(C(F)(F)F)c3)c(F)c2)ccn1,Potency,[1],inactive
same,Potency,[2],inactive
same,Potency,[3],inactive
CCCCn1c(=O)n(Cc2ccccc2F)c(=O)c2[nH]c(Cc3ccc(NC(C)=O)cc3)nc21,Potency,[1],inactive
same,Potency,[2],inactive
same,Potency,[3],inactive
O=C(CC12CC3CC(CC(C3)C1)C2)Nc1cccc2nc(NCCNCCO)ccc12,Potency,[1],inactive
same,Potency,[2],inactive
same,Potency,[3],inactive
CSc1cccc(Nc2ncc3cc(-c4c(Cl)cccc4Cl)c(=O)n(C)c3n2)c1,Potency,[1],inactive
same,Potency,[2],inactive
CN1CCN2c3ncccc3Cc3ccccc3C2C1 (stereo not drawn),Potency,[1],inactive
same,Potency,[2],inactive
COC(=O)Nc1ccc(-c2nc(N3CCOCC3)c3cnn(C4CCN(C(=O)OC)CC4)c3n2)cc1,Potency,[1],inactive
same,Potency,[2],inactive
CC(C)(O)CC(=O)NCCn1ccc2ncnc(Nc3ccc(Oc4cccc(C(F)(F)F)c4)c(Cl)c3)c21,Potency,[1],inactive
same,Potency,[2],inactive
same,Potency,[3],inactive
O=c1[nH]nc(OCCCc2ccc(Cl)cc2)c(NCc2cccnc2)c1Br,Potency,[1],inactive
same,Potency,[2],inactive
same,Potency,[3],inactive
c1cc(OCCN2CCCCC2)cc(-c2n[nH]c3ccc(-c4ncn[nH]4)cc23)c1,Potency,[1],inactive
same,Potency,[2],inactive
same,Potency,[3],inactive
c1ccc(-c2oc3ncnc(NC[C@@H]4CCCO4)c3c2-c2ccccc2)cc1,Potency,[1],inactive
same,Potency,[2],inactive
same,Potency,[3],inactive
COc1ccc(-c2ccc3ncc4c(c3c2)n(-c2ccc(N3CCNCC3)c(C(F)(F)F)c2)c(=O)n4C)cn1,Potency,[1],inactive
same,Potency,[2],inactive
same,Potency,[3],inactive
COc1cc2ncnc(Nc3cc(Br)c(O)c(Br)c3)c2cc1OC,Potency,[1],inactive
same,Potency,[2],inactive
same,Potency,[3],inactive
Cc1cnc(Nc2cccc(CN3CCOCC3)c2)nc1Nc1cccc(S(=O)(=O)NC(C)(C)C)c1,Potency,[1],inactive
same,Potency,[2],inactive
same,Potency,[3],inactive
Cc1cnc(-c2cc(N3CCN(C(=O)CCS(C)(=O)=O)CC3)ncc2Cl)c(C)c1,Potency,[1],inactive
same,Potency,[2],inactive
same,Potency,[3],inactive
C[C@H](c1ccc(F)cc1CCCC(=O)O)N(c1cc(F)ccc1F)S(=O)(=O)c1ccc(Cl)cc1,Potency,[1],inactive
same,Potency,[2],inactive
same,Potency,[3],inactive
COc1ccc(Cn2ccc3ccc(C(=O)NO)cc32)cc1,Potency,[1],inactive
same,Potency,[2],inactive
same,Potency,[3],inactive
Clc1ccc(C2(c3ccc(-c4cn[nH]c4)cc3)CCNCC2)cc1,Potency,[1],inactive
same,Potency,[2],inactive
same,Potency,[3],inactive
CS(=O)(=O)c1ccc(C2=C(c3ccccc3)C(=O)OC2)cc1,Potency,[1],inactive
same,Potency,[2],inactive
same,Potency,[3],inactive
CC1=C(C(=O)Nc2cc3cn[nH]c3cc2F)C(c2ccc(C(F)(F)F)cc2)CC(=O)N1 (stereo not drawn),Potency,[1],inactive
same,Potency,[2],inactive
same,Potency,[3],inactive
CC(C)CNc1ccnc(NCc2csc(-c3ccccc3)n2)n1,Potency,[1],inactive
same,Potency,[2],inactive
same,Potency,[3],inactive
